# Measured values: PubChem BioAssay AID2315 (National Center for Advancing Translational Sciences (NCATS), 2010)
# Out of some 290,000 compounds screened, about 27,000 (9.3%) were called active. This excerpt belongs to a sample that is enriched for actives. Values without a mark were called inactive. No stated cut-off is given here; in the data, active means inhibition mostly above about 28% (no sharp cut-off); inactive means mostly below about 43%.
# Experiment: A qHTS for Small Molecule Inhibitors of Shiga Toxin; further: 0% is about no effect
# Details: Vero cells, Shiga toxin protein synthesis inhibition reporter; at 38.7 µM, active compounds read high
row,Structure (SMILES),inhibition
1,C#CC(C)(C)NC(=O)c1cnc(-c2ccccc2)nc1-c1ccccc1,-5.15%
2,CCCCC(=O)Nc1nnc(S(=O)(=O)N(C)Cc2ccco2)s1,10.1%
3,COC(=O)[C@]1(S(=O)(=O)c2ccccc2)C[C@@H]2ON=C(c3ccc(OC)cc3)[C@@H]2C1,13.5%
4,COc1cc(SC)ccc1C(=O)NCCOc1ccccc1Cl,72.6% (active)
5,COc1ccccc1CNC(=O)c1ccc(N(C)S(=O)(=O)c2ccc(C)cc2)cc1,4.41%
6,O=C(C(=O)N1CCc2ccccc2C1)c1c[nH]c2ccccc12,25.1%
7,CN1CCN(C(=O)c2cnn(-c3ccccc3)c2NC(=O)c2ccc([N+](=O)[O-])cc2)CC1,-12.4%
8,Cc1ccc(C(=O)NNC2=Nc3cc([N+](=O)[O-])ccc3OC2)cc1,40.3%
9,Cc1ccccc1NC(=O)NNC(=O)OC(C)(C)C,-3.29%
10,COc1cccc(OCc2cc(C(=O)N3CCN(C(=O)c4ccco4)CC3)no2)c1,64.7% (active)
11,O=C(Nc1cccc(CCc2ccccn2)c1)c1ccc(Cl)cc1,22.8%
12,CC(C)(C)c1csc(NC2=NS(=O)(=O)c3ccccc32)n1,97.3% (active)
13,N#Cc1cccc(NC(=O)CN2CCCCCC2)c1,2.24%
14,O=C(NCc1ccccc1Cl)c1ccc2c(=O)n(CC3CCCO3)c(=S)[nH]c2c1 (stereo not given),28.6%
15,CCN(CC)c1ccc(/C=N/NC(=O)CNC(=O)c2cccs2)cc1,42.1% (active)
16,COc1ccc(Cc2nc3ccc(C(=O)N4CCC(N(C)C)C4)cc3o2)cc1 (stereo not given),5%
17,CSc1ccc(CCNC(=O)CS(=O)(=O)Cc2nc(-c3ccccc3F)oc2C)cc1,-3.45%
18,O=C(NCCc1ccc2c(c1)OCCO2)c1cc2ccccc2o1,5.6%
19,COc1ccc(S(=O)(=O)N2CCOCC2)cc1C(=O)Nc1nc2ccccc2s1,-1.04%
20,Cc1ccc(OCCCn2c(=O)oc3ccccc32)cc1,52.4% (active)
21,CCOc1c(CNCc2ccc(C(=O)O)cc2)cccc1OC,11.6%
22,CC1=C(C(=O)OC2CCCCC2)C(c2ccccc2F)NC(=O)N1 (stereo not given),4.41%
23,COc1ccc(C(=O)CC2C(=O)N(C)C(=O)N(C)C2=O)cc1,13.8%
24,C[C@H]1CCC(=O)N([C@H](CSc2ccccc2)Cc2ccccc2)CC1,6.56%
25,CCCn1cc(S(=O)(=O)c2ccc(C)cc2)c(=O)c2cc(OCC)ccc21,3.51%

row,Structure (SMILES),inhibition
1,CN1CCN(c2ccc(NC(=O)c3ccccc3)cc2)CC1,47.5% (active)
2,Cc1ccc(NS(=O)(=O)c2ccc3c(c2)n(C)c(=O)c(=O)n3C)c(C)c1,-7.48%
3,O=C1N=C(N2CCOCC2)S/C1=C\C=C/c1ccccc1,66.1% (active)
4,COC(C(=O)Nc1ccc(C(C)=O)cc1)c1ccccc1 (stereo not given),10.3%
5,O=C(N/N=C/c1ccccn1)c1cccc(NC(=O)c2ccc(Cl)cc2)c1,24.3%
6,Cc1c(CCC(=O)O)c(=O)oc2c(C)c(OCc3ccccc3Cl)ccc12,-3.03%
7,COc1ccc(C(=O)n2nc(C)c(Br)c2C)cc1OC,1.86%
8,C=CCOc1cccc(CNCc2cccnc2)c1,29%
9,Cc1ccc2c(c1)c1ncn(CCC3=CCCCC3)c(=O)c1n2C,1.3%
10,O=C(Nc1ccc(Cl)cc1)Nc1nnc(/C=C/c2ccccc2)s1,-5.24%
11,Cn1nnc(NC(=O)CSc2ncn[nH]2)n1,-18.1%
12,Cc1ccc(Cn2cc(C(=O)NN)c(=O)c3ccc(F)cc32)cc1,-5.32%
13,Cc1ccc(NC(=O)Nc2ccc3oc(C)nc3c2)cc1,144% (active)
14,Cc1ccc(-n2c(Cc3cccs3)nnc2SCC(=O)OC(C)C)cc1,8.05%
15,Cc1c(C(=O)NC2CCCCC2)oc2ccccc12,60.6%
16,Cc1ccc(-c2csc(NC(=O)Cn3[nH]c(=O)c4ccccc4c3=O)n2)cc1,42.6%
17,N#Cc1c(-c2ccccc2)c(-c2ccccc2)n[nH]c1=O,-6.49%
18,O=C(Nc1ccc(S(=O)(=O)N2CCCC2)cc1Cl)C1=COCCO1,-24.5%
19,CCn1c(SCC(=O)N(C)C2CCS(=O)(=O)C2)nnc1-c1cccs1 (stereo not given),-0.571%
20,O=C1/C(=C/c2cccs2)CCC1C1CCCC1 (stereo not given),136% (active)
21,Cc1ccc(N2C(=O)C3CC3C2=O)cc1 (stereo not given),25.6%
22,Cc1cccc(N(CC(=O)Nc2ccc(-c3nc4ccc(C)cc4s3)cc2)S(C)(=O)=O)c1,146% (active)
23,CC(C)(C)c1ccc(OC(=O)N2CCCCC2)cc1,104% (active)
24,COC(=O)c1cc(S(=O)(=O)N2CCN(c3cc(C)ccc3C)CC2)c[nH]1,-9.79%
25,CN(C(=O)C1CCOC1)c1nnc(-c2cccnc2)s1 (stereo not given),22% (active)

row,Structure (SMILES),inhibition
1,CCC(C)C(NC(=O)C1CCC(=O)N1C(=O)OCc1ccccc1)C(=O)NC(C(=O)N1CCCC1C(N)=O)C(C)CC (stereo not given),-2.25%
2,CN1/C(=c2/s/c(=C3/C(=O)N(c4ccccc4)NC3=Nc3ccccc3)n(C)c2=O)C(C)(C)c2ccccc21,-12.9%
3,O=C(COc1ccc(Cl)cc1)Nc1ccc2c(c1)OCO2,71.8% (active)
4,CCOc1cc(/C=N/Nc2cc(C)nc3ccc(C)cc23)ccc1O,16.6%
5,COC(=O)c1ccc(COc2ccc(C#N)cc2)o1,-6.04%
6,CCNC(=S)NNC(=O)Cc1ccccc1,-8.55%
7,CCn1c(SCC(=O)NC2CC2)nnc1-c1ccccn1,-11.7%
8,O=C(O)c1ccc(S(=O)(=O)N2CCC(Cc3ccccc3)CC2)cc1,-10.1%
9,O=C(N/N=C/c1ccc([N+](=O)[O-])o1)c1cn(-c2ccccc2)nc1-c1ccc(F)cc1,8.71%
10,CCOCCc1nn2c(=O)cc(CSCC(=O)Nc3cccc(C)c3C)nc2s1,-13.9%
11,CCOC(=O)N1CCN(C(=O)C2CCN(S(=O)(=O)c3cc(Cl)ccc3OCC)CC2)CC1,-12.3%
12,N#C[C@]1(S(=O)(=O)c2ccccc2)C[C@@H]2ON=C(c3cccc(Br)c3)[C@@H]2C1,-6.42%
13,N=c1oc2ccccc2cc1C(=O)N/N=C/c1ccccc1,76.3% (active)
14,COc1cccc(C(=O)c2cc3ccc(O)cc3oc2=O)c1,21.7%
15,O=C1C[C@@H](c2ccc3ccccc3c2)N1S(=O)(=O)c1ccccc1[N+](=O)[O-],-7.61%
16,C=CCOc1ccccc1NC(=O)CN1C(=O)CNC1=O,-4.23%
17,CN(C)CCN(C(=O)C1CCCCC1)c1nc2cc3c(cc2s1)OCO3,-7.68%
18,NS(=O)(=O)c1cccc(NC(=O)COC(=O)/C=C/c2ccco2)c1,26.6%
19,Cc1ccc(NC(=O)c2ccc(CSc3ncnc4nc[nH]c34)cc2)c(C)c1,39%
20,Cc1cc(OCc2cc(C(=O)NCc3cc(C(C)C)no3)no2)cc(C)c1Cl,79.8% (active)
21,O=C(CN1CCN(c2ccccc2F)CC1)c1ccc2c(c1)OCO2,53% (active)
22,C[C@H](NC(=O)NCCc1ccccc1)C(=O)O,8.98%
23,O=C(CCl)NNc1nc(-c2ccccc2)c2cc(Cl)ccc2n1,-6.68%
24,CCn1cc(C(=O)N2CC(C)CC(C)C2)c(=O)c2cc(S(=O)(=O)N3CCCC3)ccc21 (stereo not given),-9.23%
25,Cc1ccc(OCC(=O)Nc2ccc(NC(=O)c3cccs3)cc2)c(C)c1,25.9%

row,Structure (SMILES),inhibition
1,COc1ccc(NC(=O)CSc2nc(SC)ns2)c(OC)c1,69.7% (active)
2,COc1ccc(C(=O)COC(=O)CNC(=O)c2cccs2)cc1Br,-12%
3,Cc1nonc1NC(=O)CSc1nc2ccccc2cc1C#N,41.1%
4,O=C(NC1CC1)c1ccc2c(c1)NC(=O)c1ccccc1S2,13.2%
5,Cc1cnc(CN(C)C(=O)CC2C(=O)NCCN2Cc2cccc(F)c2F)[nH]1 (stereo not given),-27.4%
6,O=C(N/N=C/c1cccc(OCc2ccccc2)c1)c1ccc(Br)o1,46.8% (active)
7,CCOC(=O)C1CCCN(S(=O)(=O)c2ccc(-n3cnnn3)c(C)c2)C1 (stereo not given),-3%
8,O=C(COC(=O)c1ccccn1)Nc1cccc2ccccc12,-15.8%
9,CCNC(=O)CCc1nc(-c2ccc(C(C)(C)C)cc2)no1,42.8% (active)
10,COC(=O)c1cccc(N(C(=O)CNC(=O)c2cccs2)C(C(=O)NCC2CCCO2)c2ccc(OC)c(OC)c2)c1 (stereo not given),22.3%
11,Cc1cc(C(=O)NNC(=S)NC(C)c2ccccc2)cs1 (stereo not given),8.77%
12,Cc1ccc(S/C(=N\S(=O)(=O)c2ccc(Cl)cc2)c2ccccc2)cc1,11.1%
13,CCC(CC)C(=O)Nc1c2c(nn1-c1ccc(C)cc1)CS(=O)(=O)C2,-8.79%
14,CCC1CCCCN1C(=O)CSc1nc(C)cc(C)n1 (stereo not given),-8.51%
15,O=C(NCc1ccco1)c1nn2cccnc2c1Cl,18.5%
16,CCOc1ccc(-n2c(SCC(N)=O)nnc2-c2ccco2)cc1,1.48%
17,CC(C)(COC(=O)Nc1ccccc1)COC(=O)Nc1ccccc1,35.2%
18,CN(c1ccccc1)S(=O)(=O)c1ccc(NC(=O)COc2ccccc2)cc1,-5.47%
19,Cc1ccc(-c2csc(NC(=O)c3cnccn3)n2)cc1C,8.33%
20,CC(=NC1CCN(Cc2ccccc2)CC1)c1c(O)[nH]c(=O)[nH]c1=O,21%
21,COc1cc(OC)cc(C(=O)NCCCn2ccnc2)c1,13.8%
22,CC(C)C(=O)Nc1cccc(NC(=O)c2ccc([N+](=O)[O-])cc2Cl)c1,16.6%
23,CCc1cccc(C)c1N1C(=O)CN(Cc2ccccc2)C1=S,-3.04%
24,COc1ccc(CCNC(=O)C(=O)NCC2OCCN2S(=O)(=O)c2ccc(OC)c(C)c2)cc1 (stereo not given),2.43%
25,COc1ccc(CCNC(=O)CCc2cn(C)c3ccccc23)c(OC)c1,-3.65%
